Data as given in PubChem BioAssay AID1159580 (chemical genetic matrix, 2015).
“And” between values parts separate entries of the source, which are not always exact repeats. Equal values may be shown once. The campaign covered roughly 5,500 compounds. About 2,000 (36%) were called active. Another 18% or so got no clear call; they are omitted. Rule as the data show it: active = normalized growth mostly below about 0.91 (no sharp cut-off); inconclusive = no clear call, values can overlap the other calls; inactive = mostly above about 0.92. Some of the results follow.

Assay: chemical genetic growth profiling, strain panel (AID 1159580);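 also: tested at 20 µM; growth read once vehicle control cultures reached saturation at 30 °C; 1 = growth at the plate median or of vehicle wells; lower values mean less growth of the strain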
Conditions: S. cerevisiae deletion strains, growth OD

Measured: normalized growth

CCOC(=O)[C@H](CCc1ccccc1)N[C@H]1CCc2ccccc2N(CC(=O)O)C1=O
inactive: locus YAL013W, strain DEP1, active compounds read low 0.989 | locus YAL021C, strain ccr4, active compounds read low 0.961 | locus YAL026C, strain drs2, active compounds read low 0.959 | locus YAL030W, strain snc1, active compounds read low 0.992 | locus YBL061C, strain skt5, active compounds read low 0.988 | locus YBR009C, strain hhf1, active compounds read low 0.973 | locus YBR021W, strain FUR4, active compounds read low 0.978 | locus YBR023C, strain chs3, active compounds read low 0.989 | locus YBR171W, strain sec66, active compounds read low 0.976 | locus YBR229C, strain ROT2, active compounds read low 0.986 | locus YBR231C, strain swc5, active compounds read low 0.96 | locus YBR279W, strain paf1, active compounds read low 0.987 | locus YCL011C, strain gbp2, active compounds read low 0.992 | locus YCL016C, strain dcc1, active compounds read low 0.981 | locus YCL029C, strain bik1, active compounds read low 0.966 | locus YCL061C, strain MRC1, active compounds read low 0.979 | locus YCL069W, strain vba3, active compounds read low 0.99 | locus YCR088W, strain abp1, active compounds read low 0.975 | locus YDL005C, strain med2, active compounds read low 0.972 | locus YDL035C, strain GPR1, active compounds read low 0.998 | locus YDL040C, strain nat1, active compounds read low 0.995 | locus YDL074C, strain BRE1, active compounds read low 0.998 | locus YDL101C, strain DUN1, active compounds read low 0.983 | locus YDL134C, strain PPH21, active compounds read low 0.998 | locus YDL185W, strain tfp1, active compounds read low 0.978 | locus YDL192W, strain arf1, active compounds read low 0.97 | locus YDR001C, strain nth1, active compounds read low 1.01 | locus YDR069C, strain doa4, active compounds read low 0.978 | locus YDR101C, strain arx1, active compounds read low 0.98 | locus YDR137W, strain rgp1, active compounds read low 0.992 | locus YDR150W, strain NUM1, active compounds read low 0.987 | locus YDR159W, strain sac3, active compounds read low 1.01 | locus YDR162C, strain NBP2, active compounds read low 0.987 | locus YDR195W, strain ref2 0.961 | locus YDR297W, strain sur2, active compounds read low 0.99 | locus YDR318W, strain mcm21, active compounds read low 0.977 | locus YDR334W, strain swr1, active compounds read low 0.988 | locus YDR335W, strain msn5, active compounds read low 0.983 | locus YDR388W, active compounds read low 0.976 | locus YDR392W, strain spt3, active compounds read low 0.963 | locus YDR502C, strain sam2, active compounds read low 0.985 | locus YEL003W, strain gim4, active compounds read low 0.992 | locus YEL037C, strain rad23, active compounds read low 0.982 | locus YEL061C, strain CIN8 (second series), active compounds read low 0.986 | locus YEL061C, strain CIN8, active compounds read low 0.989 | locus YER015W, strain faa2, active compounds read low 0.985 | locus YER016W, strain bim1, active compounds read low 0.979 | locus YER110C, active compounds read low 0.979 | locus YER111C, strain swi4, active compounds read low 1 | locus YER155C, strain BEM2 (second series), active compounds read low 0.902 | locus YER155C, strain BEM2, active compounds read low 0.984 | locus YER167W, strain BCK2, active compounds read low 0.984 | locus YFR010W, strain ubp6, active compounds read low 0.982 | locus YGL078C, strain dbp3, active compounds read low 0.977 | locus YGL086W, strain mad1, active compounds read low 0.988 | locus YGL167C, strain pmr1, active compounds read low 0.983 | locus YGL173C, strain kem1, active compounds read low 0.974 | locus YGL227W, strain vid30, active compounds read low 0.965 | locus YGL240W, strain doc1, active compounds read low 0.949 | locus YGL248W, strain PDE1, active compounds read low 0.983 | locus YGL253W, strain hxk2, active compounds read low 0.999 | locus YGR078C, strain PAC10, active compounds read low 1.01 | locus YGR135W, strain pre9, active compounds read low 0.985 | locus YGR229C, strain SMI1, active compounds read low 0.994 | locus YGR252W, strain gcn5, active compounds read low 1.04 | locus YHR013C, strain ard1, active compounds read low 0.977 | locus YHR027C, strain rpn1, active compounds read low 0.992 | locus YHR030C, strain SLT2, active compounds read low 0.981 and 0.964 | locus YHR079C, strain IRE1 (second series), active compounds read low 0.969 | locus YHR079C, strain IRE1, active compounds read low 0.964 | locus YHR094C, strain hxt1, active compounds read low 0.976 | locus YHR129C, strain ARP1, active compounds read low 0.988 | locus YHR142W, strain chs7, active compounds read low 0.986 | locus YHR200W, strain rpn10, active compounds read low 0.979 | locus YIL066C, strain RNR3, active compounds read low 0.985 | locus YIL073C, strain SPO22, active compounds read low 1.01 | locus YIL125W, strain kgd1, active compounds read low 0.978 | locus YIR030C, strain dcg1, active compounds read low 0.968 | locus YJL092W, strain hpr5, active compounds read low 0.988 | locus YJL095W, strain BCK1 (second series), active compounds read low 0.979 | locus YJL095W, strain BCK1, active compounds read low 0.99 and 0.984 | locus YJL115W, strain asf1, active compounds read low 0.969 | locus YJL129C, strain trk1, active compounds read low 0.973 | locus YJL134W, strain LCB3, active compounds read low 0.979 | locus YJL154C, strain vps35, active compounds read low 0.992 | locus YJL164C, strain tpk1, active compounds read low 0.97 | locus YJL166W, strain qcr8, active compounds read low 0.964 | locus YJL168C, strain set2, active compounds read low 0.973 | locus YJL187C, strain SWE1 (second series), active compounds read low 0.986 | locus YJR043C, strain POL32, active compounds read low 0.984 | locus YJR066W, strain TOR1, active compounds read low 0.942
